# Test results as given in PubChem BioAssay.
# Several values for one entry are separate records, joined by “and”; a condition that tells them apart may be missing. Equal entries are not always repeated. Records with an inconclusive call do not appear. For part of these data: Measured potencies and affinities stand elsewhere. Activity calls are given as the source filed them. Unless noted, no stated cut-off is given here; in the data, active means inhibition above about 80%; inactive means the rest.
# Experiments:
# [1] = target: ATP-dependent translocase ABCB1 (Homo sapiens) (UniProt P08183); assay: P-glycoprotein substrate transport blockade – cell-based (AID 377; in the data active means fluorescence slope change above about 50%); details: MDR1-expressing cells, fluorescent substrate accumulation slope; stronger effect = higher value; concentration not given here
# Sequence of ATP-dependent translocase ABCB1 (Homo sapiens) (P08183 whole entry, looked up): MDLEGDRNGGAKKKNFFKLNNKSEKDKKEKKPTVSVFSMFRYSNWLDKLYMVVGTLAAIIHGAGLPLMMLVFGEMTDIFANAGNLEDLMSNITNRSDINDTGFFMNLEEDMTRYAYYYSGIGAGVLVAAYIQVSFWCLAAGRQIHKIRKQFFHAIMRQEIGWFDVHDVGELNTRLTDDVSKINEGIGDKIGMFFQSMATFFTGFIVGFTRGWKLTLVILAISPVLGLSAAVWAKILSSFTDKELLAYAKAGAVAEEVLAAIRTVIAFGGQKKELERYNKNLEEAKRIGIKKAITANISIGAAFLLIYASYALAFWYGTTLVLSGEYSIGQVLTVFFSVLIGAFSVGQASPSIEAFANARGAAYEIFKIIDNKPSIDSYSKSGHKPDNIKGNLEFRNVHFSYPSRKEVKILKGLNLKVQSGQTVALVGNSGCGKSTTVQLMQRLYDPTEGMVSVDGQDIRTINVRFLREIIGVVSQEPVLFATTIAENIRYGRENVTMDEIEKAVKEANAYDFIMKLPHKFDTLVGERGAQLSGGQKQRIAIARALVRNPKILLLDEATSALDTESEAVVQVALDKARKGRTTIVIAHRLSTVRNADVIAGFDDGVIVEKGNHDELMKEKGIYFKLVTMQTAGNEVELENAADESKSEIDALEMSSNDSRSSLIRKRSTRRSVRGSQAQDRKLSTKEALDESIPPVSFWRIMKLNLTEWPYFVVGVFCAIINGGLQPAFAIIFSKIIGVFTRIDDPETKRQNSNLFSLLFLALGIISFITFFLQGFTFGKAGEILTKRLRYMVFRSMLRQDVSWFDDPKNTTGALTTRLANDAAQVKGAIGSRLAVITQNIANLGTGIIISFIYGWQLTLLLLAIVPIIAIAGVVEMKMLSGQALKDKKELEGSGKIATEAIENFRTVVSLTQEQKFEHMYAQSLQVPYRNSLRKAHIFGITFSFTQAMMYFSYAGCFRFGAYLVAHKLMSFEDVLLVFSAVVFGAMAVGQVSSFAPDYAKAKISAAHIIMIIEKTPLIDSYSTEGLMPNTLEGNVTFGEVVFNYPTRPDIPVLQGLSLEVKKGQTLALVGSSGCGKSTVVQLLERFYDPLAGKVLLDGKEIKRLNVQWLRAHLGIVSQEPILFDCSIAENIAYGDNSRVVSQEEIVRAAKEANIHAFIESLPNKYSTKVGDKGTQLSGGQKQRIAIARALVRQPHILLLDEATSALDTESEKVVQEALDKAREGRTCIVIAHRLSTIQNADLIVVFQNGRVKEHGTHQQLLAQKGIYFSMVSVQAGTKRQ
# [2] = restoration of touch response, mutant HTT neurons – whole organism, C. elegans mechanosensory neurons, N-terminal huntingtin (AID 1599); details: C. elegans polyQ-huntingtin mechanosensory neurons, stronger effect = higher value
# [3] = GFP-Q80 aggregate reduction, neuronal-like cells, cell-based, NGF-treated PC12, GFPQ80 (AID 1614); details: PC12 NGF-treated GFP-polyQ80 inclusion reduction;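 further: lower means fewer inclusions and 0 means no inclusions at all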
# [4] = system: Aerobactin synthetase IucA (Klebsiella pneumoniae); assay: inhibition of K. pneumoniae IucA enzyme – biochemical, Tocris library, absorbance (AID 1345561; call rule not given here;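 further: 100% = enzyme without compound and 0% = no enzyme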); details: purified IucA enzyme assay, absorbance (OD) read-out; stronger effect = lower value;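 tested at 8 µM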
# [5] = viability loss in pontine glioma line – cell-based, SU-DIPG-XVII, MIPE5.0, CellTiter-Glo, qHTS, dose response (AID 1347060; cut-off not given, nearly all actives have AC50 up to about 26 µM); details: CellTiter-Glo ATP luminescence
# [6] = viability loss in pontine glioma line – cell-based, SU-DIPG-XIII, MIPE4.0, CellTiter-Glo, qHTS, dose response (AID 1347061; cut-off not given, nearly all actives have AC50 up to about 37 µM;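 further: cells exposed to compound for 48 hours before readout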); details: CellTiter-Glo ATP luminescence
# [7] = viability loss in pontine glioma line – cell-based, SU-DIPG-IV, MIPE4.0, CellTiter-Glo, qHTS, dose response (AID 1347063; cut-off not given, nearly all actives have AC50 up to about 30 µM;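 further: compound exposure lasted 48 hours before the viability readout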); details: CellTiter-Glo ATP luminescence
# [8] = viability loss in pontine glioma line – cell-based, SU-DIPG-XIII, MIPE5.0, CellTiter-Glo, qHTS, dose response (AID 1347064; cut-off not given, nearly all actives have AC50 up to about 23 µM); details: CellTiter-Glo ATP luminescence
# [9] = JHH-DIPG-1 glioma cell viability, MIPE5.0 library, CellTiter-Glo luminescence, qHTS (AID 1347067; cut-off not given, nearly all actives have AC50 up to about 26 µM;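 further: cells exposed to compound for 48 hours before readout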); details: JHH-DIPG-1 glioma viability, CellTiter-Glo ATP luminescence
# [10] = growth inhibition of DIPG cells – cell-based, MIPE5.0 library, qHTS (AID 1347068; cut-off not given, nearly all actives have IC50 up to about 30 µM); details: SU-DIPG-XXV viability
# [11] = chitosan synthesis blockers in C. neoformans – flow cytometry, Cibacron Brilliant Red staining (AID 1347148; call rule not given here;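 further: compound exposure lasted three days at 37 degrees C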); details: Cryptococcus neoformans chitosan, stronger effect = lower value; at 10 µM unless noted
# [12] = growth inhibition, single agent or in combination, cell-based, chromothripsis tumors, cisplatin or BGB combos (AID 1671449); details: LFS_MB_P medulloblastoma cells;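 further: cells exposed for 96 hours; 0% = vehicle DMSO and 100% = killing by high DMSO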
# [13] = growth inhibition, single agent and combos, cell-based, chromothripsis tumors, cisplatin or BGB combos (AID 1671450); details: HDN33 neuroblastoma cells, stronger effect = higher value;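 further: cells exposed to compound for four days; 0% = vehicle DMSO and 100% = cell killing by high DMSO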
# [14] = growth inhibition, single agents and combos, ICB984, cell-based, cisplatin or BGB combos, synergistic combos for chromothripsis tumors (AID 1671451; call rule not given here;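 further: cells exposed for 96 hours before readout; 0% = vehicle DMSO and 100% = killing by high DMSO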); details: ICB984 medulloblastoma cells, drug combinations, stronger effect = higher value
# [15] = growth inhibition, single agents and combos, LFS_MB_1R, cell-based, cisplatin or BGB combos, synergistic combos for chromothripsis tumors (AID 1671452); details: LFS_MB_1R medulloblastoma cells, stronger effect = higher value;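 further: cells exposed for 96 hours before readout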
# [16] = growth inhibition, single agents and combos, HTB85, cell-based, BGB or cisplatin IC20 combos, synergistic combos for chromothripsis tumors (AID 1671453); details: HTB85 osteosarcoma cells, drug combinations, stronger effect = higher value;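 further: cells exposed for 96 hours before readout; 0% = vehicle DMSO and 100% = high DMSO killing control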
# [17] = growth inhibition, MDA-MB-436, cell-based, BGB or cisplatin combos, synergistic combos for chromothripsis tumors (AID 1671458; call rule not given here;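 further: cells exposed for 96 hours; 0% = vehicle DMSO and 100% = killing by high DMSO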); details: MDA-MB-436 breast carcinoma growth inhibition, drug combinations, stronger effect = higher value
# [18] = BT084 cell growth, single and combined drugs, ICGC_MB145, cisplatin and BGB IC40 combos (AID 1671461); details: BT084 medulloblastoma cells, drug combinations, stronger effect = higher value;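 further: cells exposed to drugs for 96 hours; 0% = vehicle DMSO and 100% = high DMSO full killing control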
# [19] = RCMB18 cell growth, single agent and combined, cisplatin and BGB IC40 combos (AID 1671462); details: RCMB18 medulloblastoma cells, stronger effect = higher value;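 further: cells exposed to compound for four days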
# [20] = CRL1545 cell growth, single agent and combined, cisplatin and BGB IC20 combos (AID 1671464); details: CRL1545 osteosarcoma cells, stronger effect = higher value;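 further: cells exposed to compound for 96 hours before readout; 0% = vehicle DMSO and 100% = high DMSO killing control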
# [21] = measured here: combination with BGB IC40, at 0.05 µM
# [22] = measured here: with BGB IC20 combination, at 0.5 µM
# [23] = measured here: with cisplatin IC20 combination, at 0.5 µM
# [24] = measured here: combination with cisplatin, at 0.5 µM
compound,measurement,setting,value
C[N+]1(C)CCCC(OC(=O)C(O)(c2ccccc2)c2ccccc2)C1 (stereo unspecified),fluorescence slope change,[1],13% (inactive)
same,rescue above control,[2],-3.59
same,inclusion score,[3],2
COc1ccc(/C=C/C(=O)Nc2ccccc2C(=O)O)cc1OC,remaining activity,[4],119% (inactive)
same,outcome,[5],inactive
same,outcome,[6],inactive
same,outcome,[7],inactive
same,outcome,[8],inactive
same,outcome,[9],inactive
same,outcome,[10],inactive
CC(C(=O)O)c1ccc(-c2ccccc2)c(F)c1 (stereo unspecified),rescue above control,[2],19
same,inclusion score,[3],2
same,remaining activity,[4],123% (inactive)
same,AC50,[6],16.6 µM (active)
same,outcome,[8],inactive
same,outcome,[9],inactive
same,outcome,[10],inactive
C[C@H]1COc2c(N3CCN(C)CC3)c(F)cc3c(=O)c(C(=O)O)cn1c23,outcome,[5],inactive
same,outcome,[6],inactive
same,outcome,[7],inactive
same,outcome,[8],inactive
same,outcome,[9],inactive
same,outcome,[10],inactive
CC[C@H]1OC(=O)[C@H](C)[C@@H](O[C@H]2C[C@@](C)(OC)[C@@H](O)[C@H](C)O2)[C@H](C)[C@@H](O[C@@H]2O[C@H](C)C[C@H](N(C)C)[C@H]2O)[C@](C)(OC)C[C@@H](C)C(=O)[C@H](C)[C@@H](O)[C@]1(C)O,outcome,[7],inactive
CC(C)NCC(O)COc1cccc2ccccc12 (stereo unspecified),rescue above control,[2],-3.83
same,inclusion score,[3],2
same,remaining activity,[4],97.5% (inactive)
CC1=C(/C=C/C(C)=C/C=C/C(C)=C\C(=O)O)C(C)(C)CCC1,fluorescence slope change,[1],188% (active)
same,outcome,[8],inactive
same,outcome,[9],inactive
same,outcome,[10],inactive
same,fold fluorescence,[11],5.81 (inactive)
COC(=O)[C@H](c1ccccc1Cl)N1CCc2sccc2C1,rescue above control,[2],1.25
same,inclusion score,[3],2
same,outcome,[5],inactive
same,outcome,[7],inactive
same,outcome,[8],inactive
same,outcome,[9],inactive
same,outcome,[10],inactive
CN(C)c1nc(N(C)C)nc(N(C)C)n1,rescue above control,[2],6.66
same,inclusion score,[3],2
same,outcome,[5],inactive
same,outcome,[7],inactive
same,outcome,[8],inactive
same,outcome,[9],inactive
same,outcome,[10],inactive
same,inhibition,"[12]; at 0.5 µM, stronger effect = higher value",-34.2% (inactive) and -27.6% (inactive)
same,inhibition,"[12]; measured here: combination with BGB IC20, at 0.005 µM",-17.9% and -27.7%
same,inhibition,"[12]; measured here: combination with BGB IC40, at 0.005 µM",-17.9% and -14.9%
same,inhibition,[12]; [21],-9.42% and -37.8%
same,inhibition,"[12]; measured here: combination with cisplatin, at 0.5 µM, stronger effect = higher value",-34.2% and -25.4%
same,inhibition,"[12]; measured here: combination with cisplatin, at 5 µM, stronger effect = higher value",-44.4% and -48.3%
same,inhibition,"[13]; BGB combo, at 5 µM",-7.22% and 3.98%
same,inhibition,[13]; at 0.5 µM,2.99% (inactive) and -25.1% (inactive)
same,inhibition,"[13]; cisplatin combo, at 5 µM",-6.3% and -2.36%
same,inhibition,[13]; [22],12.7% and -32.8%
same,inhibition,[13]; [23],1.13% and -2.01%
same,inhibition,"[13]; single agent, at 5 µM",-11% and -2.53%
same,inhibition,"[14]; BGB IC20 combo, at 0.005 µM",-31.6% and 0.139%
same,inhibition,"[14]; BGB IC40 combo, at 0.005 µM",-11.1% and -14.4%
same,inhibition,"[14]; BGB IC40 combo, at 0.05 µM",-16% and -10.6%
same,inhibition,[14]; at 0.5 µM,-16.4% (inactive) and -22.8% (inactive)
same,inhibition,"[14]; cisplatin combo, at 0.05 µM",-16% and -14.5%
same,inhibition,"[14]; cisplatin combo, at 0.5 µM",-23.9% and -10.7%
same,inhibition,"[14]; cisplatin combo, at 5 µM",-16.8% and 0.591%
same,inhibition,"[14]; measured here: 5 uM single agent, at 5 µM",-7.32% and -28.4%
same,inhibition,[15]; at 0.5 µM,-12.2% (inactive) and -12.7% (inactive)
same,inhibition,[15]; [21],-30.7% and -16.9%
same,inhibition,[15]; [24],-26.8% and 10.6%
same,inhibition,"[15]; measured here: combination with cisplatin, at 5 µM",4.67% and 9.66%
same,inhibition,[16]; at 0.5 µM,-13.6% (inactive) and -3.84% (inactive)
same,inhibition,"[16]; measured here: with BGB IC20, at 0.5 µM",-29.4% and -7.2%
same,inhibition,"[16]; measured here: with BGB IC20, at 5 µM",-7.32% and 14%
same,inhibition,"[16]; measured here: with cisplatin IC20, at 0.5 µM",-12.3% and -1.06%
same,inhibition,"[16]; measured here: with cisplatin IC20, at 5 µM",6.76% and 3.22%
same,inhibition,"[16]; single agent, at 5 µM",-2.06% and 11.5%
same,inhibition,[17]; at 0.5 µM,-22.6% (inactive) and -14.7% (inactive)
same,inhibition,"[17]; measured here: BGB combination, at 0.5 µM",-20.2% and -14.3%
same,inhibition,"[17]; measured here: BGB combination, at 5 µM",-29.4% and -4.55%
same,inhibition,"[17]; measured here: cisplatin combination, at 0.5 µM",-45.1% and -27.9%
same,inhibition,"[17]; measured here: cisplatin combination, at 5 µM",-26.8% and -16.1%
same,inhibition,[18]; at 0.5 µM,-16.2% (inactive) and -0.543% (inactive)
same,inhibition,"[18]; cisplatin combination, at 0.5 µM",-6.73% and -17%
same,inhibition,"[18]; cisplatin combination, at 5 µM",-56% and -11.7%
same,inhibition,"[18]; measured here: BGB IC40 combination 0.05 uM, at 0.05 µM",-15.3% and -38.9%
same,inhibition,"[18]; single agent, at 5 µM",-26.9% and -18.4%
same,inhibition,[19]; at 0.5 µM,-17.5% (inactive) and -22.8% (inactive)
same,inhibition,"[19]; cisplatin combo, at 5 µM",8.02% and 8.44%
same,inhibition,"[19]; measured here: BGB IC40 combination, at 0.05 µM",-20.9% and -5.23%
same,inhibition,[19]; [24],-20.5% and -16.6%
same,inhibition,"[19]; single agent, at 5 µM",-16.6% and -17.8%
same,inhibition,[20]; at 0.5 µM,-6.92% (inactive) and -37.6% (inactive)
same,inhibition,[20]; [22],-15.7% and -14.1%
same,inhibition,[20]; [23],-2.53% and -51.8%
same,inhibition,"[20]; single agent, at 0.05 µM",-4.42% and -41.6%
same,inhibition,"[20]; single agent, at 5 µM",18.4% and -24.6%
